The record followed here is PubChem BioAssay (Tox21).

Assay [1] in a line: qHTS assay for small molecule agonists of the p53 signaling pathway (AID 651631; calls by dose curve; also: nearly all actives have a fitted effect of over 15% in size; also: potency is read from the fitted curve at half-maximal effect). Put shortly: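 HCT-116 p53RE-bla reporter line, 16 h compound treatment at 37 °C, then fluorescence after 2 h with B/G FRET substrate.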
A general note: qHTS replaces the single test concentration by a dilution series.

Assay [2] is described as follows: qHTS assay for small molecules that induce genotoxicity in human embryonic kidney cells expressing luciferase-tagged ATAD5 (AID 651632). Also: nearly all actives have a fitted effect of over 15% in size. Put shortly:
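Genotoxicity read-out via ATAD5-luciferase: HEK293T cells, 16 hr compound incubation at 37C, Amplite detection.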

Assay [3] in a line: qHTS assay for small molecule agonists of the p53 signaling pathway - cell viability (AID 651633; calls by dose curve; also: nearly all actives have a fitted effect of over 30% in size; also: potency is read from the fitted curve at half-maximal effect). In short, it runs like this: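 Viability counter-read: CellTiter-Glo luminescence (30 min, room temperature) in the same p53RE-bla plates. These plates had been exposed to compounds for 16 h at 37 C.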
Assay [4] can be described thus: qHTS assay for small molecules that induce genotoxicity in human embryonic kidney cells expressing luciferase-tagged ATAD5 - cell viability (AID 651634; calls by dose curve; also: nearly all actives have a fitted effect of over 25% in size; also: potency is read from the fitted curve at half-maximal effect). Put shortly: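 Live-cell protease activity (CellTiter-Fluor, fluorescence) indicates viability. HEK293T cells with luciferase-tagged ATAD5; 15.5 hr compound treatment at 37C.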
Assay [5] is described as follows: qHTS assay for small molecule disruptors of the mitochondrial membrane potential - cell viability (AID 720634; calls by dose curve;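 also: human HepG2 liver cancer cells; series mostly up to about 83 µM; nearly all actives have a fitted effect of over 20% in size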). Put shortly:
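Human hepatoma HepG2 cells were treated for 1 hr with test chemicals, then given m-MPI dye and CellTiter-Glo. Cell viability reflects luminescence proportional to cellular ATP.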

The nature of assay [6]: qHTS assay for small molecule disruptors of the mitochondrial membrane potential (AID 720635). Also: potency is read from the fitted curve at half-maximal effect. Put shortly: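 Mitochondrial membrane potential tracked with Mito-MPS dye, red aggregates (ex 540/em 590 nm) against green monomers (ex 490/em 535 nm). Compound treatment 1 hr at 37C, dye 30 min in HepG2.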
Assay [7] can be described thus: qHTS assay to test for compound auto fluorescence at 590 nm (red) in HepG2 cells (AID 720674). Put shortly:
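We screened compounds on adherent HepG2 cells, incubating them for an hour at 37 C in 5% CO2 before reading emission at 590 nm under 540 nm excitation; values reflect equivalence to Rose Bengal sodium fluorescence.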

Assay [8] is described as follows: qHTS assay to test for compound auto fluorescence at 535 nm (green) in HepG2 cells (AID 720675).
A short description of assay [9]: qHTS assay to test for compound auto fluorescence at 590 nm (red) in HEK293 cells (AID 720679). In short, it runs like this:
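HEK293 cells (2,000/well, medium with 10% dialyzed FBS) attached for 4-5 hr at 37C, received 23 nL compound and were incubated overnight at 37C, 5% CO2. Red fluorescence was then read at 540/590nm Ex/Em, referenced to Rose Bengal sodium.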

Assay [10] is described as follows: qHTS assay to test for compound auto fluorescence at 535 nm (green) in HEK293 cells (AID 720680).
Assay [11] in a line: qHTS assay to test for compound auto fluorescence at 460 nm (blue) in HEK293 cell free culture (AID 720681). In short, it runs like this: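 Blue fluorescence (Ex 405/Em 460 nm, triamterene-equivalent) was read immediately after pin transfer of compound or DMSO into medium (DMEM, 10% FBS) without cells.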
A short description of assay [12]: qHTS assay to test for compound auto fluorescence at 535 nm (green) in HEK293 cell free culture (AID 720682). Put shortly:
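Steps: dispense DMEM/10% FBS into empty wells; pin in compound or DMSO; measure fluorescence at 485/535 nm. Values are fluorescein equivalents.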

Assay [13] can be described thus: qHTS assay to test for compound auto fluorescence at 590 nm (red) in HEK293 cell free culture (AID 720683). In short, it runs like this:
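Red-channel autofluorescence of compounds in culture medium (DMEM, 10% FBS), no cells, measured at 540/590 nm. Rose Bengal sodium is the reference fluorophore for equivalence.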

A short description of assay [14]: qHTS assay to test for compound auto fluorescence at 590 nm (red) in HepG2 cell free culture (AID 720684). Put shortly:
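Plate contents were MEM with 10% FBS plus test compound or DMSO, no cells. Fluorescence was recorded with 540 nm excitation and 590 nm emission.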

A short description of assay [15]: qHTS assay to test for compound auto fluorescence at 460 nm (blue) in HepG2 cell free culture (AID 720685). Put shortly: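 Compound (23 nL) or DMSO pinned into cell-free MEM with 10% FBS; blue fluorescence read at 405/460 nm excitation/emission, expressed as auto-fluorescence equivalency to triamterene.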
Assay [16] in a line: qHTS assay to test for compound auto fluorescence at 535 nm (green) in HepG2 cell free culture (AID 720686).
The nature of assay [17]: qHTS assay to test for compound auto fluorescence at 460 nm (blue) in HepG2 cells (AID 720687). Put shortly: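 Blue-channel autofluorescence (Ex/Em 405/460 nm, triamterene-equivalent) was measured after 1 hr compound exposure at 37 C, 5% CO2. Cells were HepG2, plated overnight at 37 C in MEM plus 10% FBS.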
Assay [18] has as its target Glucocorticoid receptor (Homo sapiens) (UniProt P04150). The assay can be described thus: qHTS assay to identify small molecule agonists of the glucocorticoid receptor (GR) signaling pathway (AID 720691; active = well fitted activation curve with a large enough effect in the signal ratio in the repeat runs, not every such curve was filed as active; the % refers to the signal ratio). In short, it runs like this:
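Beta-lactamase reporter activity, read as fluorescence intensity, was measured in GR-bla HeLa cells exposed to compounds for 18 h at 37 C and then loaded with LiveBLAzer B/G FRET substrate for 2 h at room temperature.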

Assay [19] shares this target. The assay can be described thus: qHTS assay to identify small molecule antagonists of the glucocorticoid receptor (GR) signaling pathway (AID 720692; active = well fitted inhibition curve with a large enough effect in the signal ratio in the repeat runs, not every such curve was filed as active; the % refers to the signal ratio; also: potency is read from the fitted curve at half-maximal effect). Put shortly: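 Fluorescence from cleaved LiveBLAzer B/G FRET substrate reports GRE-driven beta-lactamase in HeLa cells; compounds are tested against 5 nM dexamethasone (final) over 18 h at 37 C, substrate incubation 2 h at room temperature.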

Assay [20] can be described thus: qHTS assay to test for compound auto fluorescence at 460 nm (blue) in HEK293 cells (AID 720678). Put shortly: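 HEK293 cells (2,000 per well, medium with 10% dialyzed FBS) attached for 4-5 hr at 37C, then received compound and stood overnight at 37C, 5% CO2. Blue fluorescence was read at Ex/Em 405/460 nm and expressed relative to triamterene.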

A number with no mark means an inactive call. Results filed as inconclusive are left out. Active and inactive are the calls of the source. Unless noted, calls follow the shape of the dose curve; as a rule, active = well fitted curve in the direction sought with a large enough effect in the repeat runs; inconclusive = weak or mixed curves; inactive = no such curve, though single readings can be large; an effect the other way counts as inactive or inconclusive.

Glucocorticoid receptor (Homo sapiens), sequence (P04150 whole entry, looked up): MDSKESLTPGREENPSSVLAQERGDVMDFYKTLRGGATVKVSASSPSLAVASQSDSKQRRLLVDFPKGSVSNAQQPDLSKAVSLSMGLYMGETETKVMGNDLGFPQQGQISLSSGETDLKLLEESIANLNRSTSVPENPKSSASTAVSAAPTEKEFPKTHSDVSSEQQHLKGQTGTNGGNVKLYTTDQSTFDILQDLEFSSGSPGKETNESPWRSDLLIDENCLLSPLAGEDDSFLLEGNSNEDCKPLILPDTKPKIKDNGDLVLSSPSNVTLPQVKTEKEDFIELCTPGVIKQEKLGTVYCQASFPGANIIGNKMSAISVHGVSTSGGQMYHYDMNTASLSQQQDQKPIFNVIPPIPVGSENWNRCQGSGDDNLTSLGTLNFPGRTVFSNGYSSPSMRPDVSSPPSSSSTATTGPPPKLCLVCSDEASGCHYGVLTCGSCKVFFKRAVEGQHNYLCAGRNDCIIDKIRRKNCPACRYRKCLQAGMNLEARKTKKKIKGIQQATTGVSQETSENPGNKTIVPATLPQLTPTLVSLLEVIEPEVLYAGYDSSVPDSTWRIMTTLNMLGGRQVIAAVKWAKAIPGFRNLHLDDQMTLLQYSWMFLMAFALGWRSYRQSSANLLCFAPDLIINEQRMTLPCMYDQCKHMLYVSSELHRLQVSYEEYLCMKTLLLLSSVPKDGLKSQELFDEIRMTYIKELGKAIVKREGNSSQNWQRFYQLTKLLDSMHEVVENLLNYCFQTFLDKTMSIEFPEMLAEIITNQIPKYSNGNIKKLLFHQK

With `CC(C)(C)C(=O)C(=O)O`, the Potency result in assay [1], in assay [2], in [3], in assay [4], in assay [5] and in [6] was “inactive” throughout. Besides, the Potency entry in [11], in [15], in [17], in assay [18] and in assay [19] was “inactive” throughout. The call in assay [7], in assay [8], in assay [9], in assay [10], in [12] and in assay [13] was inactive. Also, the call in assay [14] and in assay [16] was inactive.

Turning to `CCCCCCC(C)(C)C(=O)O`, the Potency result in [1], in assay [2], in [3], in [4], in assay [5] and in assay [6] was “inactive” throughout. In addition, the Potency entry in assay [20], in assay [11], in assay [17], in [18] and in [19] was “inactive” throughout. The compound was classed as inactive in [7], in [8], in assay [9], in [10], in assay [12] and in assay [13]. The compound was classed as inactive in assay [14] and in assay [16].

`CC(CO)CO`: the Potency entry in assay [1], in assay [2], in assay [3], in assay [4], in assay [5] and in [6] was “inactive” each time. Also, the Potency result in assay [20], in assay [11], in assay [15], in assay [17], in assay [18] and in [19] was “inactive” in each case. Besides, the outcome in assay [7], in assay [8], in [9], in [10], in assay [12] and in assay [13] was inactive. In addition, the result in assay [14] and in assay [16] was inactive.

In the case of `CO[C@]1(NC(=O)CSC(F)F)C(=O)N2C(C(=O)O)=C(CSc3nnnn3CCO)CO[C@H]21`, the Potency entry in [1], in assay [2], in assay [3], in assay [4], in assay [5] and in assay [6] was “inactive” throughout. In addition, the Potency result in assay [20], in assay [11], in [15], in assay [17], in assay [18] and in assay [19] was “inactive” in each case. The outcome in assay [7], in assay [8], in [9], in assay [10], in [13] and in [14] was inactive. In addition, the outcome in assay [16] was inactive.

`c1csc(SSc2cccs2)c1`: the Potency result in assay [1], in assay [2], in [3], in assay [4], in [5] and in assay [6] was “inactive” in each case. The Potency result in assay [20], in assay [11], in assay [15], in [17], in [18] and in assay [19] was “inactive” each time. Further, the call in [7], in [8], in assay [9], in assay [10], in assay [12] and in assay [13] was inactive. In addition, the outcome in assay [14] and in assay [16] was inactive.

As to `Cc1ccc(C(C)(C)O)cc1`, the Potency result in assay [1], in assay [2], in [3], in assay [4], in [5] and in [6] was “inactive” throughout. Also, the Potency entry in assay [11], in [15], in assay [17], in assay [18] and in assay [19] was “inactive” throughout. Moreover, the outcome in [7], in [8], in assay [9], in assay [10], in assay [12] and in [13] was inactive. Also, the compound was called inactive in [14] and in assay [16].

As for `CC(=O)[C@H]1[C@H](C#N)C[C@H]2[C@@H]3CC=C4C[C@@H](O)CC[C@]4(C)[C@H]3CC[C@@]21C`, the Potency entry in assay [1], in assay [2], in assay [3], in assay [4], in [5] and in assay [6] was “inactive” in each case. The Potency result in assay [20], in [11], in assay [15], in assay [17] and in [18] was “inactive” in each case. The result in assay [8], in [9], in assay [10], in assay [13], in assay [14] and in assay [16] was inactive. The Potency in assay [19] was 10.6 µM (active).

On to `COc1cc(Nc2c(C#N)cnc3cc(OCCCN4CCN(C)CC4)c(OC)cc23)c(Cl)cc1Cl`, for which the Potency is 11.9 µM (active) in assay [1], 26.6 µM (active) in assay [3], 29.8 µM (active) in [4] and 0.376 µM (active) in assay [6]. Besides, the Potency result in [2], in assay [5], in [20], in [11], in assay [15] and in assay [17] was “inactive” throughout. Besides, the call in assay [8], in [9], in assay [13], in assay [14] and in assay [16] was inactive.

For `O=C(O)C[C@H](NC(=O)OCc1ccccc1)C(=O)O`, the Potency entry in assay [1], in assay [2], in assay [3], in assay [4], in assay [5] and in [6] was “inactive” each time. For the same compound, the Potency entry in [20], in [11], in [15], in assay [17], in [18] and in assay [19] was “inactive” in each case. Moreover, the call in assay [7], in [8], in assay [9], in assay [12], in assay [13] and in assay [14] was inactive. Also, the call in assay [16] was inactive.

Regarding `COc1cc(C(=O)NCCCCCC(=O)O)cc(OC)c1OC`, the Potency result in assay [1], in assay [2], in [3], in assay [4], in [5] and in assay [6] was “inactive” in each case. The Potency entry in assay [20], in assay [11], in assay [17], in assay [18] and in assay [19] was “inactive” throughout. Also, the call in [7], in [8], in [9], in assay [10], in assay [12] and in assay [13] was inactive. For the same compound, the outcome in [14] and in [16] was inactive.

For `CC(C)Nc1cccnc1N1CCN(C(=O)c2cc3cc(NS(C)(=O)=O)ccc3[nH]2)CC1`, the Potency entry in [1], in [2], in assay [3], in assay [4], in assay [5] and in [20] was “inactive” in each case. Moreover, the Potency entry in [11], in assay [15], in assay [17] and in [18] was “inactive” in each case. Moreover, the Potency in assay [6] is 26.6 µM (active). Further, the call in [7], in assay [8], in assay [9], in [10], in assay [12] and in [13] was inactive. The call in assay [14] and in assay [16] was inactive.

Take `Cc1ccco1`: the Potency result in [1], in assay [2], in assay [3], in [4], in [5] and in assay [6] was “inactive” in each case. Further, the Potency entry in [11], in assay [15], in assay [17], in assay [18] and in assay [19] was “inactive” throughout. Further, the call in assay [8], in [9], in assay [10], in assay [12], in assay [13] and in assay [14] was inactive. Further, in [16], the outcome was inactive.

As to `CCC1(CO)COCOC1`, the Potency result in assay [1], in assay [2], in assay [3], in assay [4], in [5] and in assay [20] was “inactive” each time. In addition, the Potency result in [11], in assay [17], in assay [18] and in assay [19] was “inactive” throughout. For the same compound, the result in assay [7], in assay [8], in [9], in assay [12], in assay [13] and in [14] was inactive. Besides, the compound was called inactive in assay [16].
